According to PubChem BioAssay AID900 (National Center for Advancing Translational Sciences (NCATS), 2007):
Several values for one entry are separate records, joined by “and”; a condition that tells them apart may be missing. Identical values can stand only once. Screen size: about 75,000 compounds; about 20 (0.03%) were called active. Roughly 1% stayed inconclusive and do not appear here. Calls come from the whole dose curve; as a rule, active = well fitted inhibition curve with a large enough effect; inconclusive = small, poorly fitted or top-dose-only effect; inactive = flat fitted curve, though single readings scatter. The list is a sample of the results. Square brackets hold non-standard residues; d marks the D form. Side chains are listed from the residue outwards. Peptide text beside a SMILES is read from it. * marks the point of attachment. X1 = CCC(C)C(N)C1=NC(C(=O)*)CS1; Orn = NCCC[CH](N)C(=O)O

Molecular target: Caspase-1 (Homo sapiens) (UniProt P29466)
Assay: qHTS Assay for Allosteric/Competitive Inhibitors of Caspase-1;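 note: plate controls were vehicle for no effect and no substrate for full effect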
Conditions: Caspase-1 enzyme, Ac-WEHD-AFC fluorogenic rate; series mostly up to 57.5 µM; activity change, negative = inhibition: at the top concentration
Source text: NIH Molecular Libraries Screening Centers Network [MLSCN]
NIH Chemical Genomics Center [NCGC]
PI Name: Dr. James Wells,
Dr. Enrique Perez-Paya, Dr.Janice Williams, Dr. Dennis Wolan, a person
The caspases (Cysteine Aspartyl Protease) comprise a related family of 14 dimeric proteases that are critical mediators of apoptosis (programmed cell death) and inflammation. The caspases represent an important class of drug targets for stroke, ischemia, cancer and inflammatory diseases. […] One goal of this project was to identify compounds that act as allosteric inhibitors via stabilizing the procaspase form of the enzyme. Previous work in Well's laboratory has shown that such allosteric inhibitors can be identified and these act by binding at the dimer interface of enzyme (Hardy, Lam et al., 2004).
The biochemical assay was configured using purified caspase 1 at a high enzyme concentration to promote formation of the homodimers and thus facilitate the identification of allosteric inhibitors. The overall goal was to identify reversible inhibitors with better drug-like properties than the currently available set of aspartyl-containing peptidomimetics that covalently bind the active site. Caspase 1 was assayed using the profluorescent substrate Ac-WEHD-AFC. After initiation of the assay with substrate the plates were rapidly read using an automated robotic system (Kalypsys, Inc.) to maintain consistent timing. A kinetic mode of detection was used where the initial rate was collected (estimated final product formation was ~10%). Compounds were screened as a concentration-titration series that ranged from 57 uM to 0.7 nM. Below is the protocol used for caspase 1.
NCGC Assay Protocol Summary:
Caspase 1 was prepared in buffer (50 mM HEPES pH 7.5, 50 mM KCl, 200 mM NaCl, 10 mM DTT, 0.1% CHAPS) at a concentration of 66.6 nM and 3 uL was dispensed to all wells using black solid Kalypsys 1536-well plates. 20 nL of DMSO containing compounds was added using a pin-tool (Kalypsys Inc.) to columns 5-48. Then 20 nL of DMSO solution from a control plate was added to columns 1-4. Controls were: Column 1, 16 point titration with each concentration in duplicate (1:1 dilutions in DMSO; final starting concentration was 57 uM) of the caspase 1 inhibitor Ac-WEHD-CHO (Alexis Biochemicals); Column 2, a 16 point titration with each concentration in duplicate of the free AFC fluorophore prepared in DMSO (Alexis Biochemicals), final starting was 40 uM; Column 3 neutral (DMSO only) control; Column 4: DMSO alone, to serve as a negative control (no substrate was added). Then 1 uL of 20 uM the substrate Ac-WEHD-AFC (Alexis Biochemicals) prepared in the same buffer was dispensed to all wells except columns 2 and 4 and the plates were immediately transferred (< 1 min) to the Viewlux. The plates were then exposed using 405 nm excitation/520 nm emission filters for 4 sec and read at 20 sec intervals for 3 min. Final enzyme concentration was 50 nM and the final substrate concentration was 5 uM.
Concentration-response curves were fitted to the data calculated from slope of the linear regression of fluorescent intensity versus time (the rate). The concentration-effect curves were then classified based on curve quality (r2), response magnitude and degree of measured activity. […] Inconclusive compounds had appreciable concentration-dependent effects on both the measured rate and the interpolated basal fluorescence intensity at the start of the reaction but where the basal fluorescent intensity was marginal (e.g. < 10-fold). Inconclusive compounds also encompass highly fluorescent compounds (>100-fold increases in fluorescent intensities values relative to controls) where artificial concentration-dependent decreases in the rate occurred at high compound concentrations due to fluorescent interferences.
Keywords: Caspase 1, proteases, profluorescent, MLSMR, MLSCN, NIH Roadmap, qHTS, NCGC

Activity change, negative = inhibition, inactive:
COC(=O)[C@@H]1CC[C@H](C)[C@@H](c2ccc(C)cc2)N1C(=O)c1ccc(/C=N\O[C@@H](C)c2cn([C@H](CO)Cc3ccccc3)nn2)cc1 -0.293% [at 11.5 µM] and 3.03% [at 11.5 µM]
CO[C@H]1COC(=O)[C@@H](OCc2ccccc2)/C=C\[C@H](C)[C@@H](OC)COC(=O)[C@H](OCc2ccccc2)/C=C\[C@@H]1C -1.1% [at 11.5 µM]
CCOC(=O)N1CCN(C(=O)c2cn(C)c3ccc(S(=O)(=O)N4CCCC4)cc3c2=O)CC1 1.44%
COC(=O)[C@@H]1C[C@@]2(O)[C@@H](O)[C@@H](O)[C@@H](O)C[C@H]2N1Cc1ccc(C)s1 -0.674%
C/C(Cl)=C\Cn1c(Nc2cccc(C)c2)nc2c1c(=O)n(C)c(=O)n2C 1.24%
CC(C)[C@H]1CC[C@@H](C)C[C@H]1O -4.11%
CCC(=O)Nc1nc(OC)cc(OC)n1 -0.774%
Nc1nc2c(nc(Cl)n2C2OC(CO)C(O)C2O)c(=O)[nH]1 (centres undefined) -0.0059%
CC(=O)OCC(=O)[C@@]1(O)CCC2C3CCC4=CC(=O)CC[C@@]4(C)[C@]3(F)C(O)C[C@]21C (some centres undefined) 1.49%
O=c1c(O)c(-c2ccc(O)cc2)oc2ccccc12 1.6%
C=CCn1c(SCc2cc(C(=O)OC)c(C)o2)nnc1-c1ccncc1 -3.64%
C[C@@H](c1ccccc1)N1C(=O)[C@H]2[C@H]3[C@H](O)[C@H](O)C/C(=N/OC[C@@H](O)COCc4ccco4)[C@@H]3CC[C@@H]2C1=O -0.613% [at 11.5 µM]
CCCCCCCCCCCCCCCC(=O)OC/C=C(C)/C=C/C=C(C)/C=C/C1=C(C)CCCC1(C)C 0.363%
Cn1c(N)c(C(=O)COC(=O)c2cc(C(F)(F)F)nc3c(C(F)(F)F)cccc23)c(=O)n(C)c1=O -3.83%
COc1cccc([C@H](O)Cn2cc(-c3ccc(CON=C(C)C)cc3)nn2)c1 -1.21% [at 11.5 µM]
CC1(C)OC2CC3C4CCC5=CC(=O)CCC5(C)C4(F)C(O)CC3(C)[C@]2(C(=O)CCl)O1 (some centres undefined) -2%
CC(C)c1ccc(OCC(O)Cn2cnc3ccccc32)cc1 (centres undefined) -1.04%
CCC(C)C(N)C1=NC(C(=O)NC(CC(C)C)C(=O)NC(CCC(=O)O)C(=O)NC(C(=O)NCCCCC2NC(=O)C(CC(N)=O)NC(=O)C(CC(=O)O)NC(=O)C(Cc3cnc[nH]3)NC(=O)C(Cc3ccccc3)NC(=O)C(C(C)CC)NC(=O)C(CCCN)NC2=O)C(C)CC)CS1 (stereo not drawn) (cyclo(DNK([Ile-Glu-Leu-X1])[Orn]IFH); configuration not given here) -2.89%
COC(=O)[C@@H]1C[C@@]2(O)[C@H](O)[C@H](O)[C@H](O)C[C@H]2N1CC1CCCCC1 -0.903%
CCCN1[C@H](C(=O)OC)C[C@@]2(O)[C@@H](O)[C@@H](O)[C@@H](O)C[C@@H]12 -0.752%
CCOC(=O)N/N=C1/C[C@@H](O)[C@@H](O)[C@@H]2[C@@H]3C(=O)N(CC)C(=O)[C@H]3CC[C@H]12 0.333% [at 11.5 µM]
CSc1nnc2c(n1)OC(c1ccsc1)N(C(C)=O)c1ccccc1-2 (centres undefined) -16%
COc1ccc(COC(=O)N/N=C2/C[C@@H](O)[C@@H](O)[C@@H]3[C@@H]4C(=O)N([C@@H](C)c5ccccc5)C(=O)[C@H]4CC[C@@H]23)cc1 -3.18% [at 11.5 µM]
C/C=C(/C)C(=O)OC1Cc2c(ccc3ccc(=O)oc23)OC1(C)C (centres undefined) -0.913%
